According to PubChem BioAssay (NCI):
About 83,000 compounds went through this panel and 20% of them were active in at least one assay; those are over-represented in the sample as a whole.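 Note: values are percent growth. 100 is the growth of untreated cells, values between 100 and 0 indicate rising inhibition; between -100 and 0 indicates cell death.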 A number with no mark means an inactive call. Active and inactive are the calls of the source. Rule for the calls: active = growth percent below 10; inactive = the rest.

How the values were obtained:
Assay in all cases: NCI-60 one-dose screen, 48 h (100 = growth as untreated, 0 = no growth, -100 = all killed)
Conditions in all cases: 10 µM unless noted
SK-MEL-2 melanoma = tested on: SK-MEL-2 melanoma
EKVX NSCLC = tested on: EKVX NSCLC
SN12C renal = tested on: SN12C renal
UO-31 renal = tested on: UO-31 renal
TK-10 renal = tested on: TK-10 renal
ACHN renal = tested on: ACHN renal
CAKI-1 renal = tested on: CAKI-1 renal
A498 renal = tested on: A498 renal
CCRF-CEM leukemia = tested on: CCRF-CEM leukemia
MOLT-4 leukemia = tested on: MOLT-4 leukemia
SR leukemia = tested on: SR leukemia
RPMI-8226 leukemia = tested on: RPMI-8226 leukemia
OVCAR-8 ovarian = tested on: OVCAR-8 ovarian
OVCAR-5 ovarian = tested on: OVCAR-5 ovarian
OVCAR-4 ovarian = tested on: OVCAR-4 ovarian
SK-OV-3 ovarian = tested on: SK-OV-3 ovarian
IGROV1 ovarian = tested on: IGROV1 ovarian
OVCAR-3 ovarian = tested on: OVCAR-3 ovarian
HS 578T breast = tested on: HS 578T breast
NCI/ADR-RES ovarian = tested on: NCI/ADR-RES ovarian

SMILES	growth (SK-MEL-2 melanoma)	growth (EKVX NSCLC)	growth (SN12C renal)	growth (UO-31 renal)	growth (TK-10 renal)	growth (ACHN renal)	growth (CAKI-1 renal)	growth (A498 renal)	growth (CCRF-CEM leukemia)	growth (MOLT-4 leukemia)	growth (SR leukemia)	growth (RPMI-8226 leukemia)	growth (OVCAR-8 ovarian)	growth (OVCAR-5 ovarian)	growth (OVCAR-4 ovarian)	growth (SK-OV-3 ovarian)	growth (IGROV1 ovarian)	growth (OVCAR-3 ovarian)	growth (HS 578T breast)	growth (NCI/ADR-RES ovarian)
CCOc1cc2ncc(C#N)c(Nc3ccc(OCc4cccc(F)c4)c(Cl)c3)c2cc1NC(=O)CCCCC1CCSS1 (stereo unspecified)	94.3%	78.5%	88.6%	55.8%	92.2%	91.3%	72%	70.1%	78.9%	78.5%	92.4%	78.6%	91%	111%	99.6%	83.7%	82.2%	102%	91.3%	101%
C#Cc1cccc(NC(=O)c2ccccc2NC(=O)C=C)c1	104% [8.25 µM]	109% [8.25 µM]	94% [8.25 µM]	85.6% [8.25 µM]	81.1% [8.25 µM]	105% [8.25 µM]	97.3% [8.25 µM]	96.8% [8.25 µM]	106% [8.25 µM]	102% [8.25 µM]	101% [8.25 µM]	66.9% [8.25 µM]	91.4% [8.25 µM]	113% [8.25 µM]	100% [8.25 µM]	99.2% [8.25 µM]	101% [8.25 µM]	104% [8.25 µM]	89.9% [8.25 µM]	103% [8.25 µM]
O=C1Nc2ccc(Br)cc2C12Oc1ccccc1C1CC(c3ccc(F)cc3)=NN12 (stereo unspecified)	98.1%	85.5%	93.3%	65.6%	121%	91%	78.7%	102%	91%	74.8%	87.1%	84%	93.7%	111%	85.5%	102%	72.8%	96.3%	89.1%	97.3%
COc1ccc(C(=O)COc2cccc(/C=C3\CSc4ccccc4C3=O)c2)cc1	-30.9% (active)	70.7%	29.6%	18%	-5.8% (active)	-35.8% (active)	-47.9% (active)	85.4%	-62.2% (active)	-65.7% (active)	-65.1% (active)	-62.4% (active)	6.51% (active)	32.4%	84.4%	108%	–	64.4%	-11.1% (active)	15.1%
CCOC(=O)c1sc2nc(-c3cccc(O)c3)nc(N3CCOCC3)c2c1C	78.9%	36.1%	50.7%	25.4%	79.1%	58.3%	72.3%	97.8%	42.2%	29.1%	65%	55.4%	61.8%	88.3%	51.3%	51.1%	16.9%	60.5%	15.5%	59.6%
CCN(CC)S(=O)(=O)c1ccc(OC)c(NC(=O)c2[nH]c(C)c3c2CCCCC3=O)c1	55.3%	43.5%	42%	14.4%	13.5%	31.1%	15.1%	15.1%	55.7%	64.9%	43.4%	16.7%	41.1%	54.1%	49.5%	20.4%	24.8%	39%	16.4%	40.2%
c1ccc(CCNc2ncnc3[nH]ncc23)cc1	127%	58.3%	92.7%	62.1%	110%	89.2%	90.4%	104%	95.1%	124%	107%	67%	95%	82.5%	81.1%	109%	83.5%	108%	–	97.9%
Cn1ccnc1C(=O)/C=C/c1ccccc1	46.9%	-9.85% (active)	41.6%	-33.7% (active)	15.3%	33%	11.7%	-15.9% (active)	9.1% (active)	70%	18.9%	-8.79% (active)	20.9%	38.7%	26.8%	27.5%	–	0.598% (active)	-2.82% (active)	20.9%
Cn1cc(-c2nonc2-c2c[nH]c3ccccc23)c2cccnc21	8.48% (active)	49.7%	39.6%	55.7%	75.3%	60.9%	39.3%	17.1%	20.2%	16.5%	23.5%	40.8%	47.8%	72.3%	74.5%	41.7%	39.4%	15.2%	36.1%	13%
COc1ccc(/C=C\c2cc(OC)c(OC)c(OC)c2)cc1OCC(=O)Nc1ccc2nc(C)sc2c1	-1.27% (active)	66.8%	51.8%	5.67% (active)	1.02% (active)	47.1%	23%	80.1%	15.5%	22.7%	12.2%	-8.5% (active)	9.11% (active)	112%	43%	78.5%	25.2%	41.6%	36.4%	0.808% (active)
C=CC(COC(c1ccccc1)(c1ccccc1)c1ccccc1)N(CC)CC (stereo unspecified)	85.8%	76.1%	58.3%	59.4%	79.8%	81.7%	67.1%	73.8%	59.3%	8.88% (active)	44.7%	10.6%	77%	66.1%	67.9%	75.5%	62%	71.9%	85.7%	62.4%
CCOc1nc(-c2ccccc2)cc2c(O)c(C(=O)N/N=C/c3ccc(O)cc3O)[nH]c(=O)c12	-8.71% (active)	36.2%	39.1%	-13.2% (active)	52.1%	9.99% (active)	8.55% (active)	65.3%	-33.9% (active)	17.3%	27%	38%	14.5%	43.6%	39.3%	41.6%	15.6%	–	–	-40.1% (active)
COc1ccc(/C=C/C(=O)c2cc(O)ccc2O)cc1	101%	93%	93.7%	73.1%	95.3%	84.9%	67.7%	109%	41.1%	79.2%	71.9%	45.8%	88.6%	108%	136%	115%	83.4%	83.4%	–	91.8%
CN(CCCCCl)P(=O)(OCc1ccc([N+](=O)[O-])o1)C(F)(F)c1ccc(CC(=O)NC[C@@H](O)/C=C\[C@@H](O)[C@H](CO)Cc2ccccc2)cc1 (stereo partly specified)	66.5%	99.3%	98.8%	88.9%	113%	94%	104%	83.8%	70.7%	93.5%	47.7%	77.1%	95.1%	111%	95.2%	–	99.4%	107%	103%	101%
O=[N+]([O-])c1cnc(N2CCN(CC3CC3)CC2)nc1N1CCN(CC2CC2)CC1	98.5%	86.5%	98.2%	80.2%	102%	104%	92.5%	86.6%	106%	103%	115%	100%	104%	92.2%	95%	111%	90.6%	98.6%	–	90.2%
Brc1ccc(-c2csc(Nc3ccccn3)n2)cc1	69.8%	70%	95.7%	75.8%	101%	217%	84.2%	91.3%	74.8%	82.6%	68.8%	68%	101%	92.4%	50%	82.7%	79.4%	–	114%	74%
